Experimental data as given in PubChem BioAssay (NCATS).
Records with an inconclusive call do not appear. Calls of active or inactive are those of the source. Calls come from the whole dose curve; as a rule, active = well fitted curve in the direction sought with a large enough effect; inconclusive = small, poorly fitted or top-dose-only effect, or another doubt; inactive = no such curve, though single readings can be large; an effect the other way counts as inactive or inconclusive.

Key:
[1] = target: Cellular tumor antigen p53 (Homo sapiens) (UniProt P04637); assay: Primary qHTS for small molecule compounds that upregulate eGFP-tagged delta133p53alpha (in N-terminal) cells. (AID 2060322); conditions: NCI-H358 eGFP-delta133p53alpha fluorescence, 24 h; activation: stronger effect = higher value;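 note: series mostly up to about 56 µM; 0% = DMSO vehicle and 100% = reference activator; nearly all actives have a fitted effect of over 75% in size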
Method in brief: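 NCI-H358 cells pre-induced 24 h with 10 ng/ml doxycycline to express N-terminal eGFP-delta133p53alpha, then dosed 24 h at 37C without doxycycline; fixed, Hoechst-stained, GFP intensity by laser scanning cytometry, normalized to DMSO (0%) and 57.5 uM 5-azacytidine (100%).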

[2] = target: Aldehyde dehydrogenase, mitochondrial (Homo sapiens) (UniProt P05091); assay: qHTS for Inhibitors of the Aldehyde Dehydrogenase Family (ALDH2) Primary screen (AID 2061308);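 note: plate controls were vehicle for no effect and reference inhibitor for full effect; nearly all actives have a fitted effect of over 55% in size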
[3] = target: Retinaldehyde dehydrogenase 3 (Homo sapiens) (UniProt P47895); assay: qHTS for Inhibitors of the Aldehyde Dehydrogenase Family (ALDH1A3) Primary screen (AID 2061315);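 note: plate controls were DMSO vehicle for no effect and reference inhibitor for full effect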

Chain of Cellular tumor antigen p53 (Homo sapiens) (P04637 whole entry, looked up): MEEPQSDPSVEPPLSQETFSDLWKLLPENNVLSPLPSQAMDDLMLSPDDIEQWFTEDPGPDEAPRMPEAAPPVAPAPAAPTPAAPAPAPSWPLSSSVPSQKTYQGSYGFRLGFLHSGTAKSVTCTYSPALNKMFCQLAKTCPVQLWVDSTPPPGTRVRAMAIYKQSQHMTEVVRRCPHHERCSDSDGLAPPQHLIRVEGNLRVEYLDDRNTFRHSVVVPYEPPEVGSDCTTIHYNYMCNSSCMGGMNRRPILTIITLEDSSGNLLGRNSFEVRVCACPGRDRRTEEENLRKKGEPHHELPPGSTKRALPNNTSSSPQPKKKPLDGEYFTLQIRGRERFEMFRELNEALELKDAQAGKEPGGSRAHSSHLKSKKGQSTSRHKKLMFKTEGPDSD

COC(=O)CC[C@@H](C)C1CCC2C3CCC4C[C@H](OC(C)=O)CCC4(C)C3C[C@H](O)C21C (some centres undefined)
inactive: activation [1] 3.67% | Potency [2] | Potency [3]

CCCCn1ccc(N2CCC(c3ccccc3)CC2)c(Cl)c1=O
inactive: activation [1] -2.33% | Potency [2] | Potency [3]

C=C[C@H]1[C@H](O[C@@H]2O[C@H](CO)[C@@H](O)[C@H](O)[C@H]2O)OC=C(C(=O)OC)[C@H]1CCO
inactive: activation [1] -7.63% | Potency [2] | Potency [3]

C[C@@]12C[C@]3(O)O[C@H](O1)[C@]1(COC(=O)c4ccccc4)[C@H]3C[C@@]12O[C@@H]1O[C@H](COC(=O)c2ccccc2)[C@@H](O)[C@H](O)[C@H]1O
inactive: activation [1] -5.34% | Potency [2] | Potency [3]

CCOC(=O)C1=Cc2ccc(C(F)(F)C(F)(F)F)cc2N=C(N)C1
inactive: activation [1] -1.79% | Potency [2] | Potency [3]

CC1=C2C(=O)C=C(CO)C2[C@H]2OC(=O)[C@H](C)[C@@H]2[C@@H](OC(=O)Cc2ccc(O)cc2)C1 (some centres undefined)
inactive: activation [1] -11.6% | Potency [2] | Potency [3]

OC[C@H]1O[C@@H](OCCc2ccc(O)cc2)[C@H](O[C@@H]2OC[C@](O)(CO)[C@H]2O)[C@@H](O)[C@@H]1O
inactive: activation [1] 1.79% | Potency [2] | Potency [3]

CC1(C)CC[C@]2(C(=O)O[C@@H]3O[C@H](CO)[C@@H](O)[C@H](O)[C@H]3O)CC[C@]3(C)C(=CCC4[C@@]5(C)CC[C@H](O[C@@H]6O[C@H](C(=O)O)[C@@H](O)[C@H](O)[C@H]6O)[C@@](C)(CO)C5CC[C@]43C)C2C1 (some centres undefined)
inactive: activation [1] -1.53% | Potency [2] | Potency [3]
